Results reported in PubChem BioAssay AID1832 (Broad Institute, 2009).
Hit rate of the full screen: of about 300,000 compounds, about 1,100 (0.37%) were called active. The full list was thinned out, with actives kept by preference. Unmarked numbers belong to inactive results.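 How the source made its calls: active means inhibition past about -25% in most replicates, and total fluorescence under double the plate's negative control median (limit read from the data); inconclusive means replicates evenly split on the limit, or fluorescence at least double controls; inactive means too little inhibition in most replicates.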

The compounds below were run against Zinc finger protein mex-5 (Caenorhabditis elegans) (UniProt Q9XUB2) (assay: MEX-5 zinc finger RNA-binding disruptors – biochemical, C. elegans, fluorescence polarization, MLPCN library, primary screen (AID 1832;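 further: 0% = DMSO and -100% = 5 µM competing unlabeled TCR2 RNA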)). Conditions: MEX-5/FITC-TCR2 RNA binding, at 10 µM, stronger effect = lower value.
Zinc finger protein mex-5 (Caenorhabditis elegans), sequence (Q9XUB2 whole entry, looked up): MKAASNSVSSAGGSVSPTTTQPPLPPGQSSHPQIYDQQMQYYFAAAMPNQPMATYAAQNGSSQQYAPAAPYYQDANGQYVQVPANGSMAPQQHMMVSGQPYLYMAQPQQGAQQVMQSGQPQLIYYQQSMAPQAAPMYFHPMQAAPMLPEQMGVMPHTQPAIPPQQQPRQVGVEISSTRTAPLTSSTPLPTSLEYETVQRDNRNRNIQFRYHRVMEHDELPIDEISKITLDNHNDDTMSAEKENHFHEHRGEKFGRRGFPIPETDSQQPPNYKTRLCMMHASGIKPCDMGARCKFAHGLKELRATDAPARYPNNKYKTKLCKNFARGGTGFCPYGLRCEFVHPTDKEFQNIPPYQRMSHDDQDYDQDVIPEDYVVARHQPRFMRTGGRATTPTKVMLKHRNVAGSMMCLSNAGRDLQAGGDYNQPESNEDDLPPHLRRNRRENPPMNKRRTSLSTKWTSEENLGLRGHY

Point of comparison: `COc1ccc(/C=C/C(=O)c2ccc(NS(=O)(=O)c3ccc(C)cc3)cc2)cc1O`, activity score (negative = inhibition of binding) -0.65%. Against it:
- COc1ccc(Cn2c(-c3ccc(Cl)cc3)c[n+]3ccccc23)cc1 — higher, 2.75%
- COc1ccc(NC(=O)c2cn(-c3ccccc3)nc2SC)cc1 — higher, 2.01%
- COc1ccc(NC(=O)CN(C)C(=O)c2n[nH]c3ccccc23)cc1 — lower, -3.49%
- CCCCN(CC)CCCNC(=O)c1ccc(CSc2nc3ccncc3[nH]2)cc1 — higher, 1.01%
- Cc1ccc(C2NC(=S)NC3=C2N2CCC3CC2)cc1 (stereo unspecified) — higher, 0.478%
- Cc1nonc1C1CCCN1Cc1nc(-c2ccc(F)cc2F)oc1C (stereo unspecified) — lower, -2.15%
- Cc1ccc(-n2cc(CN(C)Cc3nccn3C)c(-c3cccc(C)c3)n2)cc1 — higher, 1.9%
- N#C[C@]1(S(=O)(=O)c2ccccc2)C[C@@H]2ON=C(c3cccc(Br)c3)[C@@H]2C1 — higher, 1.51%
- Cc1ccnc(NC(=O)c2ccc(Cl)c([N+](=O)[O-])c2)c1 — higher, -0.216%
- Cc1nn(CC(=O)N2CCCCC2)c(=O)c2nn(-c3ccccc3)c(C)c12 — lower, -3.02%
- Cc1nn(C(C)C(=O)NCCC2=CCCCC2)c(=O)c2nn(-c3ccccc3)c(C)c12 (stereo unspecified) — lower, -2.35%
- CC(C)Cc1nnc(NC(=O)CCc2ccccc2)s1 — higher, -0.0404%
- COC(=O)CSc1nnc(NC(=O)CCc2ccccc2)s1 — higher, 0.825%
- O=C(COC(=O)c1cccc(Cl)c1)Nc1ccc2[nH]c(=O)[nH]c2c1 — higher, 0.565%
- NC(=O)c1nsc(C(=O)N(CCCN2CCOCC2)C(C(=O)NC2CCCCC2)c2ccc(Cl)cc2)c1N (stereo unspecified) — lower, -0.973%
- COC(=O)c1ccc(NC(=O)c2cc3c(CO)cnc(C)c3oc2=Nc2cccc(C(N)=O)c2)cc1 — higher, -0.18%
- Cc1cc(NC(=O)Nc2ccccc2[N+](=O)[O-])no1 — higher, 0.456%
- COc1ccc(/C=C2/C(=O)N(c3ccccc3)N=C2C)c(OC)c1 — higher, 1.89%
- O=C1N/C(=C/c2cccn2-c2ccccc2)C(=O)N1c1cccc(Cl)c1 — higher, 3.72%
- COc1ccc(C(=O)/C=C/c2cccnc2)c(OC)c1 — higher, 0.878%
- COC(=O)c1ccc(COc2ccc(/C=C/C(=O)c3ccc(OC)c(CSCC(=O)O)c3)cc2OC)cc1 — lower, -5.72%
- COc1ccc(CCNS(=O)(=O)c2cc3c(cc2C)NC(=O)CO3)cc1OC — higher, 0.926%
- COC(=O)NNC1=CC(=O)CC(C)(C)C1 — lower, -6.29%
- CC1(C)CC(=O)C=C(Nc2ccccc2)C1 — higher, 1.36%
- Cc1cc(NC(=O)CCC(=O)N(Cc2ccccc2)C(C(=O)NC2CCCC2)c2ccc(C)o2)no1 (stereo unspecified) — lower, -2.13%
- NS(=O)(=O)c1ccc(N=Nc2c(O)[nH]c3ccc(Br)cc23)cc1 — lower, -2.29%
- O=C(CNC(=O)Cc1ccccc1)N=Nc1c(O)[nH]c2ccc(Br)cc12 — higher, 0.589%
- O=c1[nH]c(CN2CCOCC2)nc2scc(-c3ccccc3)c12 — higher, 1.42%
- COc1ccc(NC(=O)CCn2ccnc2)c(OC)c1 — higher, -0.322%
- CCCCn1c(=O)c(C(C)=O)c(O)c2ccccc21 — higher, 0.942%
- CCOc1ccc(N=Cc2c(O)n(-c3cccc(C)n3)c(=O)c3ccccc23)cc1 — lower, -1.96%
- C=CCn1cc(Cl)cc(C(=O)Nc2ccccc2)c1=O — lower, -0.689%
- COc1ccccc1NC(=O)CCSc1nnc(-c2ccc(O)cc2)o1 — lower, -2.37%

In the case of `CN1c2ccc(C=O)c3c(C=O)ccc(c23)N(C)C1(C)C`, the activity score (negative = inhibition of binding) is reported as -35.3% (active).
With `Cc1nn(C(C)C(=O)N2CCOCC2)c(=O)c2nn(-c3ccccc3)c(C)c12` (stereo unspecified) the activity score (negative = inhibition of binding) was -34.7% (active).
For `COc1cc2c(cc1/C=C1/NC(=O)N(c3ccccc3)C1=O)OCO2`, the activity score (negative = inhibition of binding) was -27% (active).
For `COc1ccc(C(=O)/C=C/c2ccc(-c3ccccc3)cc2)cc1CSCC(=O)O`, the activity score (negative = inhibition of binding) was -31.8% (active).
In the case of `Cc1cc(C)nc(NNC2=CC(=O)CC(C)(C)C2)n1`, the activity score (negative = inhibition of binding) is reported as -66.2% (active).
`Oc1[nH]c2ccc(Br)cc2c1N=Nc1nn[nH]n1` was tested, and the activity score (negative = inhibition of binding) was -74.2% (active).
`CC(=O)n1c(C=Nc2ccccc2)c(O)c2ccccc21` was tested, and the activity score (negative = inhibition of binding) was -52.6% (active).
